Measured values: the supplement of paper PMC12632987

T1: FBXL12, Q9NXK8
T1 chain: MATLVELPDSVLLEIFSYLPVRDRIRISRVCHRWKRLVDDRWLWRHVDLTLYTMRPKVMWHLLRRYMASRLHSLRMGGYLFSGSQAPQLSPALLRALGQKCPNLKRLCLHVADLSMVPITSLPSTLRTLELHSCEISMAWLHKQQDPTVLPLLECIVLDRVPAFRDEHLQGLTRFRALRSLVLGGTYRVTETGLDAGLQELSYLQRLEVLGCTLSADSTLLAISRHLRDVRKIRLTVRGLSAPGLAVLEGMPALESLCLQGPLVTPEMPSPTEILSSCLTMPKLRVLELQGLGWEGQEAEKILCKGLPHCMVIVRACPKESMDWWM


Biological target: T1, FBXL12, Q9NXK8
Test: median log2 fold change of GCK-ALFA target abundance (FLAG IP / Myc IP barcode read proportion) (log2 ratio); each designed protein is fused to an ALFA-tag nanobody in HEK293 cells to bring the named protein to FLAG-tagged glucokinase (GCK); Myc marks an untargeted standard; higher = target protein stabilised (more abundant)
Conditions: target protein: 3xFLAG-MCP-GCK-ALFA reporter; HEK293 landing pad (RPLP)
Method in brief: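 An ALFA-nanobody-fused binder library was recombined into HEK293 landing-pad cells and induced with 2 μg mL^−1 doxycycline. Cells were transfected with a plasmid expressing a FLAG-tagged target and a Myc-tagged standard. After 48 h, lysates underwent anti-FLAG and anti-Myc immunoprecipitation, and circular RNA barcodes were reverse transcribed, amplified and sequenced. Target abundance is the per-binder median log2 ratio of FLAG to Myc barcode read proportions. Barcodes needed ≥10^−7 proportion in both replicates, binders ≥3 barcodes per replicate, and a 10^−6 pseudocount was added; the two replicates were pooled.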

Binder	median log2 fold change
FBXL12_hotspot_59_83 (protein) MIEVRVRGPVEEALRRALELLRAARELLKKHKDSPLYPRILEIFESALREAVRLAVEAGDEEALREAEEIVEEAEKVVSPEDAERLREALERAKREAEEE	-0.0926
FBXL12_hotspot_67_86 (protein) MLRLLVIRIRAETVEEARRSLALAEAYVRAARARGWRVLVVAWAATPEVAALFRERLAELEREYGARTVLIEDRENGEEELARTTARLKAELLAEMDEEE	-0.304
FBXL12_hotspot_52_65 (protein) MRTVELVLVLQGDDVEAARRLLDRGVAIAEGLKAAGVRVRVVIEYSGSLESVPAVVEAMRRFKALGAEVRVVVSDDPALAEARAALRAAAEELGAEFVVR	-0.218
FBXL12_hotspot_54_66 (protein) KTVTLVVRAETVEALRTTLATALAIAEGLLAAGITVRVEIRARSEDVLEATRLATRAAERLEALGAEDIRVEVEVETEEERREVERVAEEERRRERERRA	-0.267
FBXL12_hotspot_109_3 (protein) KSVIVVLASGSPEHAETTFQTGVEIVKGLAEAGVKVGLLILTTKENEAIAEKALEEVKDYVAVSELVVFPTKEEFEAQLDKVKEEKIKRLEEKLEKLEEE	0.364
FBXL12_hotspot_59_84 (protein) MRKVVIRGPPEQALANALALLRAAVELLKEHAGSELAPRILEFFLSTLKEAVRAAIALGDEEALEEIERLVEEAQEAVDEEDARRLREALERAREEAEAA	-0.544
FBXL12_hotspot_54_67 (protein) KTVTLVLRATTVEALRTTLATGVAIAKGLLAAGIRVRVVIRADSEDVLEATRIATRAAAELEALGAEDITVEIKVETEEEREEVEREAARVRAEAEAERA	-0.0916
FBXL12_hotspot_59_77 (protein) MRRIIISGPSEQRIRNLREFSDALIELIDKHKGTPEAERLEEMLVGLFEESLKIAKEEKDVELLKELKKLVEEAIPHVSPEYAERLKKILEEIEKELAEL	0.0852
FBXL12_hotspot_54_69 (protein) KTVLIVVEAETLPALERSLATALEIARGLRAAGVRVEVRIRVRHPDVAAAAEAATRAAAEFRELGAERIEVEIETATEEDRERAEAARRETEARLAAEKA	-0.0113
FBXL12_hotspot_59_85 (protein) MRVVIVRGPVEEAARRITELLEAIAELLREIPQDERAERLVEIALSLLEEAVRLVEEGLDEELARRVIEAAERAAEEATPEQAERLNEAIERLREAIERR	-0.444
FBXL12_hotspot_59_82 (protein) MVTVRVRGPLEQALAQALALLRAATALLAELADSPKRPKLLEIYKAVLREAVRLATEAGDEEALAEIERLLAEARAAVSPEDAAELEEAYAEARREAAAA	-0.218
FBXL12_hotspot_59_75 (protein) MLEIRVSAHPDESLEAIKRTVEYAIEMIKELIKRGRIEDAKAAIRSVTRSVTEIVIRKGNEELAEHFLELLEELKEIANEEVKKVIEEAMEEFRERVAAA	-0.31
FBXL12_hotspot_35_61 (protein) MRVVRVVFEGTSVEGARYMALAALLAKEALGAKVEIELSPSESREVRVIAAALRMLAEGKSIEEVKEELGLSEEEVEEMKRLAEELRAETAELLAELKAR	-0.36
FBXL12_hotspot_59_81 (protein) MRRIIIRGEPEQRLRQFEALAKALIELIKEHKGTPEAERLEEMLVGLFEEALKYAKEEKDVELLEALIKLAKEALPYVSPEYQKRLEKIIEEAEKAIKEF	-0.417
FBXL12_hotspot_35_58 (protein) MRVVVVRFEGSSEEGALYMATAALLAQRVLGARVVVEIHPDESREVRIIAAALRHLAEGLSWEEIREELGLTEEEMERARELAERLRAEVERLAAELRAR	-0.372
FBXL12_hotspot_35_62 (protein) MRRVVVRFTSPTPEGARYMAVTALLASRELGAEVEIEVAPDASLEIRRIAAALYALVTGVPVSEALARFGLPESEAPAVEAEAERLRAEVDEELARLRAR	0.1

Binder	median log2 fold change
FBXL12_hotspot_52_63 (protein) MRTVTIVVSVESPDMEMARRTTETAAAIAEGLAAAGVRVVLVVRAAHADALAFATRRLAEVAARLGAELRVETHPSLDPAEVAAIAAAARAAAAAAAAAA	-0.889
FBXL12_hotspot_35_57 (protein) MRTVVVQNAGSSLEGVRYAALAALVAVRVLGARLEVQISPDASREQRLILAAAEALASGRPLEEVVAERGLSEEELEEVRRIAEELRAEAERAVAELRAR	-0.0958
FBXL12_hotspot_35_60 (protein) MRTVRVVFEGTSPEGARYMALAAALAARELGARVEVRLDPSESREVKVIAAALRVLAEGRPLEEVVEELGLTEEEIEEMEKILEELREEVERLSAELRAR	-0.434
FBXL12_hotspot_59_72 (protein) MRRVVVRGPPEQALAQALALLEALLALLVEHEGTPDEPRLLELLESTYRELLRTARALGDAAAIERARAAIEAAKARLSPATAARLAEAVARAEAEVEAE	-0.077
FBXL12_hotspot_54_70 (protein) KVVTIRVRAETIEAARRTVETAVEIARGLREAGIEVEVELELEAEDVEAAARLAAEARHAFERIGARRIEVRLRLARPEDAPVFERLFAEELERLRREEE	-0.0489
FBXL12_hotspot_35_59 (protein) MRTVRVVFRGTSPEGARYMALAAALAAKELGARVEIEIDPNESREVRIIAGALMVLAEGRSLEEVVEELGLTEEEVEEMKRIAEELRKETERLAAELRAR	-0.274
FBXL12_hotspot_109_4 (protein) MTRILVGAATTPEAARHTFSTIVEIAKGLKDEEVIAVLVVLDDPEMRAIAERAAEELRALGAEVRLEVAPTLEALEAARARLLAEAEAEADARDAAAAAA	-0.542
FBXL12_hotspot_59_78 (protein) MRRIIISGEPEQRIKNLKELSDALIELIDKHKGTPEAERLEEMLVGLFEEALEQAKKEKDLELLETLKKEIEKAKPHVSPEYAEKLEELLKEVEKEIAEL	0.0323
FBXL12_hotspot_59_79 (protein) MRRIIVRGEPEQVIKQTRALADALIALIDEHRGTPEQARLEDMLVGLFEETIKYAKEIGDVELLETIVELADRALPHVSPEYQKRIEELRKEALEAIKKL	-0.207
FBXL12_hotspot_54_68 (protein) KTVLLVVRATTVEALRRTLETAVAIAEGLLAAGHRVRVEIRVDSEDVLEATRLATRAAERLEALGAEDIRVEVRVETEEEKEEVERVAEETRREERERRA	-0.347
FBXL12_hotspot_59_80 (protein) MRVIRISGEPEQRIRQFELYSDALIELIKEHKGTPEAERLEEMLVGLFKYMLEVAKKEKNVELLETLVKQARKALPHVSPEYAKELEKIIKEAEKAIAEL	-0.4
FBXL12_hotspot_52_64 (protein) MRTVTIRVRIESPDMAMARRTTETAAAIARGLAAAGVRVVLEVEAAHLEALRFATRELARVAAELGAELRVRVHPSLDPEEVERVYREALAEAEAEAAAA	-0.455
FBXL12_hotspot_59_71 (protein) MRRVVVRGDPEAALRQARALLEALLELLVRHEGTPQEPRLLELLESTYRELLRTARELGDEAAIAAARAAIEAAEKRLSPELAARLRAAVAAAEAAVEAE	-0.323
FBXL12_hotspot_59_73 (protein) MVEVVIRGPLEQAIEQALALLKAAAELIVKHEGTEKQERLVSIFISTLRELYRLAAEAGDEEAIEEADKIVKELMEKVDPETAAKLKAEREAIKKELAAA	-0.363
FBXL12_hotspot_59_76 (protein) MRRIILRGPPEQRRANLVAYSDALIKLIKEHKGTPEAERLEEMLVGLFEEALRQAEAERDRALLETLAEQVKKAIPFVSPEYAKRLEEILERIERALAEL	-0.366
FBXL12_hotspot_59_74 (protein) MLEIRVSAHPDESTEQIKNTIRYAVEMIKELIERGLIEDAIAAIRSLGRSVTEIVIRRKNEEVYNFFLELLEELKEIANPEVKKVIDEVIKEFKERVKKA	0.185
